Over roughly 3,200 compounds, “TSA(without NAD+) / Primary screening (TSA) / delta Tm (K)” has its median near -0.07; the highest 2% begin near 0.37. The full list was thinned out, with the highest values kept by preference.

The text below walks through data of article PMC6925144, “A prospective compound screening contest identified broader inhibitors for Sirtuin 1” (Scientific Reports, 2019).

Sequence of NAD-dependent deacetylase Sirtuin 1 (Q96EB6 2-747 limits assumed): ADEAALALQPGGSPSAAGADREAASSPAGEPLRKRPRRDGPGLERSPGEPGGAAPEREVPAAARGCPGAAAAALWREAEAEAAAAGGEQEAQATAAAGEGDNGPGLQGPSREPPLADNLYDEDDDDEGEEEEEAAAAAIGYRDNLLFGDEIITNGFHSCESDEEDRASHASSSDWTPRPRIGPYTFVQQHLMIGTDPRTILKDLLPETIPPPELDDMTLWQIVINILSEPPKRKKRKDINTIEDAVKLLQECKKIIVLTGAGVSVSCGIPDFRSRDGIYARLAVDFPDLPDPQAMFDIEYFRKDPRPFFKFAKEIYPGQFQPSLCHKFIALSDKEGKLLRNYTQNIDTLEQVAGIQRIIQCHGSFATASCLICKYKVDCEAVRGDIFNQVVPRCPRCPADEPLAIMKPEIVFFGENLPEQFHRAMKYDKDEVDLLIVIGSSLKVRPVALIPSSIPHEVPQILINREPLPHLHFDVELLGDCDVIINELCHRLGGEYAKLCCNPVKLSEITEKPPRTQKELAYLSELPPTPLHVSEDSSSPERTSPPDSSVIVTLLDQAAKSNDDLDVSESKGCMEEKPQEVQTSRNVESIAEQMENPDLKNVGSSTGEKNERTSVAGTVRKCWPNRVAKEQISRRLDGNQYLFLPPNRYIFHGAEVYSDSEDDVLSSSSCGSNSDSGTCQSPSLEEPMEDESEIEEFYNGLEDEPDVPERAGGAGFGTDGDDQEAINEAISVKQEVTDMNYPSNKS

The experiment addresses NAD-dependent deacetylase Sirtuin 1 (human, UniProt Q96EB6). As to the kind of experiment: primary screen, delta tm. More on the design: single well (n = 1). The conditions noted are these: 10 µM. On the procedure:
A total of 3,192 compounds extracted from the proposed lists were first screened by thermal shift assay (TSA), which determined a melting temperature shift (ΔTm) of Sirtuin 1 upon the addition of a test compound at a concentration of 10 µM (n = 1) with primary hit criteria of ΔTm > 0.45 K or ΔTm < −1.5 K. Primary hits (48 compounds) were retested in the same assay at three concentrations (5, 10, 20 µM, n = 4) for hit confirmation and for dose-dependency check. Secondary hits (41 compounds) were checked their selectivity for Sirtuin 1 based on counterscreening on unrelated protein targets (bovine carbonic anhydrase (CA) and recombinant SH2 domain of hABL1 kinase (ABL1)) at three different concentrations (5, 10, 20 µM, n = 4), which yielded 38 hit compounds, hereafter referred to as TSA hits. The TSA screening above was conducted in the absence of NAD+.
As to `Cc1nc2ccccc2nc1SCc1cc(=O)n2ccsc2n1`, the “TSA(without NAD+) / Primary screening (TSA) / delta Tm (K)” value is recorded as 0.02 K. Take `COc1cccc(NC(=O)c2cccc(S(=O)(=O)N(C)c3ccc(C)cc3)c2)c1`: the “TSA(without NAD+) / Primary screening (TSA) / delta Tm (K)” value is -0.02 K. In the case of `COc1cc(NC(C)C(=O)Nc2ccc(C(N)=O)cc2)cc(OC)c1OC` (stereo not drawn), the “TSA(without NAD+) / Primary screening (TSA) / delta Tm (K)” value is -0.18 K. On to `Cc1noc(CN2CCN(c3ncnc4c3oc3ccccc34)CC2)n1`, for which the “TSA(without NAD+) / Primary screening (TSA) / delta Tm (K)” value stood at -0.33 K.

In the case of `Cc1cc(F)ccc1N1CCCC(Nc2ccc3nnnn3n2)C1` (stereo not drawn), the “TSA(without NAD+) / Primary screening (TSA) / delta Tm (K)” value is 0.63 K.

Regarding `Cc1sc(NC(=O)C2CCN(c3ncc(C(F)(F)F)cc3Cl)CC2)c(C(N)=O)c1C`, the “TSA(without NAD+) / Primary screening (TSA) / delta Tm (K)” value is 0.28 K. For `O=C(CCc1ccc2c(c1)OCO2)N1CCc2[nH]c3ccccc3c2C1`, the “TSA(without NAD+) / Primary screening (TSA) / delta Tm (K)” value is -0.15 K. For `O=C(COc1ccccc1C(=O)Nc1ccc(S(=O)(=O)Nc2nccs2)cc1)Nc1cccc(C(F)(F)F)c1` the value was 0.98 K.

For the molecule `CCn1c2ccccc2c2cc(NC(=O)C(C)OC(=O)c3cccc(S(=O)(=O)Nc4ccc(Cl)cc4)c3)ccc21` (stereo not drawn), the “TSA(without NAD+) / Primary screening (TSA) / delta Tm (K)” value is 0.56 K. Consider `Cn1cc(C(=O)Nc2cccc(C3(C)NC(=O)NC3=O)c2)c2ccccc21` (stereo not drawn), for which the “TSA(without NAD+) / Primary screening (TSA) / delta Tm (K)” value is on record as -0.14 K. As to `COc1ccc(N(C)S(=O)(=O)c2cccc(C(=O)Nc3ccc(C)cc3)c2)cc1`, the “TSA(without NAD+) / Primary screening (TSA) / delta Tm (K)” value was 0.17 K. As for `COc1ccc(NC(=S)NN)cc1OC`, the “TSA(without NAD+) / Primary screening (TSA) / delta Tm (K)” value was found to be 0.37 K. With `CN(c1cccc(Cl)c1)S(=O)(=O)c1cccc(C(=O)Nc2ccc(C(N)=O)cc2)c1`, the “TSA(without NAD+) / Primary screening (TSA) / delta Tm (K)” value is recorded as 0.08 K. Regarding `O=C(OCc1cccc2ccccc12)C1CCCCN1c1ncccn1` (stereo not drawn), the “TSA(without NAD+) / Primary screening (TSA) / delta Tm (K)” value amounted to -0.13 K. With `Cc1ccc(N(C)S(=O)(=O)c2cccc(C(=O)Nc3cccc(C(=O)NC4CC4)c3)c2)cc1`, the “TSA(without NAD+) / Primary screening (TSA) / delta Tm (K)” value was 0.06 K.

Take `COc1ccc(N(C)S(=O)(=O)c2cccc(C(=O)Nc3ccc4c(C)cc(=O)oc4c3)c2)cc1`: the “TSA(without NAD+) / Primary screening (TSA) / delta Tm (K)” value is reported as -0.13 K.

As for `c1coc(CNc2ncnc3ccsc23)c1`, the “TSA(without NAD+) / Primary screening (TSA) / delta Tm (K)” value is 0.05 K. As for `Cc1nc(-c2ccc(CCNC(=O)c3ccc(NC(=O)c4cccs4)cc3)s2)cs1`, the “TSA(without NAD+) / Primary screening (TSA) / delta Tm (K)” value is given as 0.63 K. For `CC(c1ccc(S(N)(=O)=O)cc1)N(C)Cc1nc2ccccc2c(=O)[nH]1` (stereo not drawn) the value was -0.15 K; for `O=C(NO)c1cccc(C(F)(F)F)c1`, -0.13 K; for `COc1ccc(NC(=O)CC23CC4CC(C2)CC(CC(=O)Nc2ccc(OC)cc2)(C4)C3)cc1`, 0.15 K.

Take `COc1ccc(NC(=O)c2cccc(S(=O)(=O)N(C)c3ccc(OC)cc3)c2)cc1`: the “TSA(without NAD+) / Primary screening (TSA) / delta Tm (K)” value stood at 0.03 K. On to `CC(=O)Nc1ccc(NC(=O)c2cccc(S(=O)(=O)N(C)c3ccc(C)cc3)c2)cc1`, for which the “TSA(without NAD+) / Primary screening (TSA) / delta Tm (K)” value is given as -0.11 K. On to `CC(Nc1ccnc(CC#N)c1)C(=O)N1CCCCC1C` (stereo not drawn), for which the “TSA(without NAD+) / Primary screening (TSA) / delta Tm (K)” value stood at -0.28 K. For `Cc1ccc(C(C)(C)C)cc1S(=O)(=O)Nc1cccc(C(=O)NNC(=O)c2cccc(S(=O)(=O)Nc3cccc(C(F)(F)F)c3)c2)c1`, the “TSA(without NAD+) / Primary screening (TSA) / delta Tm (K)” value is recorded as 1.22 K.

With `Cc1ccc(N(C)S(=O)(=O)c2cccc(C(=O)N(C)Cc3ccccc3Cl)c2)cc1`, the “TSA(without NAD+) / Primary screening (TSA) / delta Tm (K)” value came out at -0.24 K. For the molecule `O=C(/C=C/c1ccc(F)cc1)NCCCn1ccc2ccccc21`, the “TSA(without NAD+) / Primary screening (TSA) / delta Tm (K)” value was 0.08 K. In the case of `Cc1ccc(C23CC4CC(CC(C(=O)OCC(=O)Nc5ccc(S(N)(=O)=O)cc5)(C4)C2)C3)cc1`, the “TSA(without NAD+) / Primary screening (TSA) / delta Tm (K)” value is recorded as 0.32 K.

As to `Cc1ccc(N(C)S(=O)(=O)c2cccc(C(=O)NNC(=O)CC34CC5CC(CC(C5)C3)C4)c2)cc1`, the “TSA(without NAD+) / Primary screening (TSA) / delta Tm (K)” value amounted to 0.45 K.

`CC(C)CCN1C(=O)c2ccc(C(=O)OCC(=O)NC(C)C34CC5CC(CC(C5)C3)C4)cc2C1=O` (stereo not drawn): the “TSA(without NAD+) / Primary screening (TSA) / delta Tm (K)” value worked out at 0.48 K.

Take `C=CCOc1cccc(C2C(C(=O)c3ccco3)=C(O)C(=O)N2CCCN2CCOCC2)c1` (stereo not drawn): the “TSA(without NAD+) / Primary screening (TSA) / delta Tm (K)” value is recorded as -0.08 K.

On to `O=C1/C(=C/c2ccc(Br)cc2F)Cc2c(O)cccc21`, for which the “TSA(without NAD+) / Primary screening (TSA) / delta Tm (K)” value is -0.03 K.

As for `NS(=O)(=O)c1ccc(C(=O)Nc2ccc3c(c2)-c2ccccc2C3)cc1`, the “TSA(without NAD+) / Primary screening (TSA) / delta Tm (K)” value is reported as 0.23 K. With `Cc1nc2c(C(N)=O)ncn2c(C)c1CCC(=O)Nc1ccc(F)c(C(N)=O)c1`, the “TSA(without NAD+) / Primary screening (TSA) / delta Tm (K)” value is reported as 0.02 K. Take `CN(c1cccc(Cl)c1)S(=O)(=O)c1cccc(C(=O)Nc2sccc2C(N)=O)c1`: the “TSA(without NAD+) / Primary screening (TSA) / delta Tm (K)” value is 0.18 K. For `O=C(C1=C(O)C(=O)N(CCCN2CCOCC2)C1c1ccco1)c1ccco1` (stereo not drawn), the “TSA(without NAD+) / Primary screening (TSA) / delta Tm (K)” value was -0.22 K. Then `NC(=O)c1cccc(CN2CCCC2c2ccsc2)c1` (stereo not drawn), with -0.08 K; and `Cc1ccc(N(C)S(=O)(=O)c2cccc(C(=O)Nc3ccccc3Cl)c2)cc1`, with 0.07 K.

Take `Cc1ccc(NC(=O)C(OC(=O)C23CC4CC(CC(O)(C4)C2)C3)c2ccccc2)c([N+](=O)[O-])c1` (stereo not drawn): the “TSA(without NAD+) / Primary screening (TSA) / delta Tm (K)” value is recorded as 0.07 K. As to `COc1ccc(Br)cc1/C=C1/Cc2ccccc2C1=O`, the “TSA(without NAD+) / Primary screening (TSA) / delta Tm (K)” value is given as -0.08 K. On to `CCc1cc2c(N3CCCC3)nc(C)nc2s1`, for which the “TSA(without NAD+) / Primary screening (TSA) / delta Tm (K)” value is -0.07 K. As for `Cc1ccc(-c2nn(-c3ccccc3)cc2C(=O)Nc2cccc(S(=O)(=O)N3CCOCC3)c2)cc1`, the “TSA(without NAD+) / Primary screening (TSA) / delta Tm (K)” value turned out to be 0.07 K.
